Our source for the survival values is PubChem BioAssay AID463173 (ICCB-Longwood Screening Facility, Harvard Medical School, 2010).

SMILES strings stand for the structures. The whole screen tested about 52,000 compounds, of which about 4,300 (8.3%) were called active. This excerpt belongs to a sample that is enriched for actives. Values without a mark were called inactive. Rule as the data show it: active = survival mostly below about 52% (no sharp cut-off); inactive = mostly above about 56%.

This assay has as its system DeltatarO mutant. As to the kind of experiment: growth inhibition of S. aureus wild type versus tarO mutant, primary screen, teichoic acid synthesis inhibitors, RN4220, OD600 (AID 463173). The settings on record: OD600, 18 h, hits give low values, screened at 18.75 µg/mL (by protocol).
In the case of `Cn1nnc2c(N3CCN(c4ccccc4F)CC3)ncnc21`, the survival is 83%.

In the case of `COc1ccc(OCCn2cc(C(=O)C3CCCCC3)c3ccccc32)cc1`, the survival is 13% (active).

As for `COc1ccc(N(C)S(=O)(=O)c2ccc3c(c2)n(C)c(=O)c(=O)n3C)cc1`, the survival is 86%.

Regarding `O=C(Cc1ccccc1)Nc1sc2c(c1C(=O)Nc1ccc(Br)cc1)CCCC2`, the survival was 57% (active).

Turning to `COc1ccc(Nc2ncnc3c2cnn3-c2ccc(C)cc2)cc1Cl`, the survival was 128%.

As for `Cc1ccc(Cl)cc1NC(=O)c1cc(-c2ccc3c(c2)OCCO3)on1`, the survival was 34% (active).

For `Cc1ccccc1NC(=O)CSc1nc2c(c(=O)n(C)c(=O)n2C)n1Cc1ccccc1F`, the survival was 56%.

`Cc1ccc2c(=O)cc(C(=O)Nc3sc4c(c3C(=O)NCC3CCCO3)CCC4)oc2c1` (configuration not stated): the survival was 71%.

For `COc1ccccc1-c1c(C)nn2c(C(F)(F)F)cc(-c3ccccc3)nc12`, the survival is 41%.

As to `CC1=C(C(=O)OC2CCCC2)C(c2ccccc2Cl)CC(=O)N1` (configuration not stated), the survival is 70%.

With `O=C(CC1N=C2c3ccccc3N=C(SCc3ccc(F)cc3)N2C1=O)NC1CCCCC1` (configuration not stated), the survival is 124%.

For `Cc1c(NC(=O)c2cc3ccccc3o2)cccc1-c1nc2ccccc2o1`, the survival was 36% (active).

Turning to `CC(C)(C)C1CCc2c(sc(NC(=O)c3ccncc3)c2C(=O)Nc2ccccc2Cl)C1` (configuration not stated), the survival was 71%.

Take `CCOc1ccc(CCNC(=O)c2cnc3sc(N4CCC(C)CC4)nn3c2=O)cc1`: the survival is 84%.

Consider `COc1ccc(C(=O)c2cn(Cc3ccc(F)cc3)c3ccc(C)cc3c2=O)cc1`, for which the survival was 24% (active).

In the case of `Cc1ccc(-c2nc(S(=O)(=O)c3ccc(F)cc3)c(N3CCN(c4ccccc4)CC3)o2)cc1`, the survival was 72%.

As for `COc1cc(CN(C(=O)c2oc3ccccc3c2C)C2CCS(=O)(=O)C2)cc(OC)c1OC` (configuration not stated), the survival is 55%.

In the case of `COc1ccc(C(=O)Nc2nnc(S(=O)(=O)N3CCC(C)CC3)s2)cc1OC`, the survival is 79%.

For `CCOc1ccc(-c2nonc2NC(=O)c2ccc(C)cc2)cc1OCC`, the survival was 100%.

`Cc1cccc(OCCSc2nnc(-c3cccs3)o2)c1`: the survival was 58%.

For the compound `COc1ccc(N2CCN(C(=O)NCc3noc4ccccc34)CC2)cc1`, the survival was 42%.

Turning to `Cc1nn(CC(=O)Nc2cc(F)ccc2F)c(=O)c2cccn12`, the survival was 94%.

In the case of `Cc1cc(C)cc(OCCSc2nc(-c3ccc(C(C)(C)C)cc3)nc3cc(=O)[nH]n23)c1`, the survival was 83%.

With `CC(C)c1ccccc1NC(=O)CN(c1ccccc1)S(=O)(=O)N(C)C`, the survival was 81%.

For `Cc1cc(C)cc(OCC(=O)N(Cc2ccco2)Cc2ccccc2Cl)c1`, the survival is 73%.

Turning to `CCOc1ccc(NC(=O)c2ccc(NC(=O)N3CCSc4ncccc43)cc2)cc1`, the survival is 76%.

For `COc1cccc(C(=O)NCc2nc(-c3ccccc3)no2)c1OC`, the survival is 43% (active).

For `Cc1ccccc1-c1ccnc2c(-c3ccc(F)cc3)c(C)nn12`, the survival is 6% (active).

With `COC(=O)c1ccc(NC(=O)CSc2nnc3c4ccccc4n(C(C)C)c3n2)cc1`, the survival was 52%.

Regarding `Cc1ccc(-c2ccc(=O)n(Cc3cc(C)ccc3C)n2)cc1`, the survival was 57% (active).

On to `C=CCNC(=O)c1cc2sccc2n1Cc1ccccc1`, for which the survival was 85%.

On to `COc1ccc(C(=O)/C=C\Nc2ccc(S(=O)(=O)N=C(N)N)cc2)cc1OC`, for which the survival was 76%.

With `COc1ccc(CCNc2nc3c(-c4cccc(C(F)(F)F)c4)nnn3c3ccccc23)cc1OC`, the survival was 85%.

In the case of `CC(C)(C)OC(=O)N1CCC(c2c(C(=O)Nc3ccc4c(c3)OCCO4)cnn2-c2ccc(Cl)cc2)CC1`, the survival was 87%.

As for `COc1ccc(-c2coc3c2c(C)cc2oc(=O)cc(C)c23)cc1`, the survival was 82%.

As for `Cc1nnc(NC(=O)CSCc2cc(=O)c3ccc(C)c(C)c3[nH]2)s1`, the survival is 73%.

Consider `O=C(CCNS(=O)(=O)c1ccc2c(c1)CCCC(=O)N2)NCc1ccccc1Cl`, for which the survival was 87%.

`CCOc1ccc(-n2cc(-c3ccccc3)c3c(NCc4ccc(F)cc4)ncnc32)cc1`: the survival was 95%.

In the case of `CCc1cccc(CC)c1NS(=O)(=O)c1ccc2c(c1)CCN2C(=O)C1CC1`, the survival is 90%.

Regarding `Cc1ccc(NS(=O)(=O)c2ccc3c4c(cccc24)C(=O)N3)c(C)c1`, the survival was 58%.

In the case of `COc1cccc(OCc2nc3ccccc3n2CCOc2ccccc2)c1`, the survival is 35% (active).

Consider `Cc1ccccc1C(=O)Nc1ccc(S(=O)(=O)N2CCC(c3nc4ccccc4s3)CC2)cc1`, for which the survival is 40% (active).

On to `COc1ccccc1CCNC(=O)c1cccn1-c1nnc(N2CCCC2)s1`, for which the survival was 93%.

For the compound `Cc1ccc(N(CC(=O)N2CCN(c3cccc(Cl)c3)CC2)S(=O)(=O)c2c(C)noc2C)cc1`, the survival is 73%.

Turning to `CC1=C(c2ccc(C(C)C)cc2)S(=O)(=O)N=C1N1CCN(c2ccc(F)cc2)CC1`, the survival is 74%.

For `Cc1cccc(NC(=O)CN2C(=O)CSc3ccc(S(=O)(=O)N4CCCC4)cc32)c1C`, the survival was 92%.

For `CC(C)c1nc2ccccc2c(=O)[nH]1`, the survival is 91%.

Take `COc1cc(C(=O)Oc2c(Sc3ccc(C)cc3)c(C)nn2-c2ccccc2)cc(OC)c1OC`: the survival is 109%.

`Cc1ccc2nc(NC(=O)c3nc(SCc4ccccc4C)ncc3Cl)sc2c1`: the survival is 98%.

In the case of `CC(C)C(c1nnnn1Cc1ccccc1)N1CCN(c2ccccc2)CC1` (configuration not stated), the survival was 87%.

In the case of `COc1cccc(C(=O)Nc2ccc(C(=O)OCc3cc(=O)n4cc(C)sc4n3)cc2)c1`, the survival was 66%.

As to `O=c1c2cnn(-c3ccc(F)cc3)c2ncn1Cc1ccc(F)cc1`, the survival was 106%.

Regarding `O=C1OC(C(=O)Nc2ccc(Cl)c(C(F)(F)F)c2)Cc2ccccc21` (configuration not stated), the survival is 55%.

`CC1(C)CC(N=Cc2c(O)[nH]c(=O)[nH]c2=O)CC(C)(C)N1`: the survival is 85%.

For `COc1c(C)cc(S(=O)(=O)Nc2cccc(-c3ccc(N4CCOCC4)nn3)c2)c(C)c1C`, the survival is 91%.

`Cc1ccc(-n2ncc3c(NCCc4ccccc4)ncnc32)cc1`: the survival is 87%.

Regarding `COc1ccc(CCNC(=O)C2COc3ccccc3C2)cc1OC` (configuration not stated), the survival was 75%.
